Compound activity deposited in PubChem by Broad Institute.
FGF22 binding: FGF22 (human) thermal shift binding. Q9HCT0. recombinant FGF22 thermal shift, SYPRO orange fluorescence; percent of sucrose octasulfate shift, DMSO zero. activity (Tm shift, normalised), % at 9.99 µM. 340,000 compounds, 1.5% hits. AID 651658;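 active = mean Tm shift, scaled 0 neutral to 100 positive control, at about 1.3% or above, every replicate too, limit read from the data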
Target sequence (Q9HCT0 whole entry, looked up): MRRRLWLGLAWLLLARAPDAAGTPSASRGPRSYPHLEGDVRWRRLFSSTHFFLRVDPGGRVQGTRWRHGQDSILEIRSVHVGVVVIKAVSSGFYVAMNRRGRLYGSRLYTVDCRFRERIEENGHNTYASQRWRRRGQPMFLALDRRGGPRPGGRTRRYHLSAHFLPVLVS
CFTR F508del cor: correctors of CFTR F508del function in bronchial epithelial cells; activity (quench increase), % at 7.58 µM; 350,000 compounds, 0.36% hits; CFBE cells, YFP halide quenching; stimulated with forskolin plus potentiator P3; % fluorescence drop versus neutral controls;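 active = mean added fluorescence quench of at least 8% versus neutral control, with both replicates also reaching 8%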;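 also: cells transiently co-express mutant CFTR-F508del with the halide-sensitive YFP; corrector assay measuring rescue of mutant channel to the surface after 24 h compound exposure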
Vif inh: HIV Vif inhibition; 340,000 compounds, 0.35% hits; HEK293T cells, Vif self-association by quenched fluorescence, imaging, 24 h; inhibition, % at 7.49 µM; AID 602346; in the data active = inhibition above about 50%, passing the limit was not always enough
Numbers without * were called inactive; . = no result given. This is a sample that favours compounds with a hit; in the whole collection about 1.7% have one here.

SMILES	FGF22 binding	CFTR F508del cor	Vif inh
CC(Oc1ccc(Cl)cc1)C(=O)NCCN1C(=O)S/C(=C\c2cccnc2)C1=O (stereo not drawn)	.	.	0.9
Cc1ccc(Cl)cc1NC(=O)CCCN1C(=O)c2cccnc2C1=O	0.4	-0.1	-0.2
O=Nc1ccc(O)c2ncccc12	-0.1	15.7*	-1.0
Cc1ccc2c(c1)C1CN(C)CCC1N2S(=O)(=O)c1ccc(C#N)cc1 (stereo not drawn)	0.1	-1.2	55.5*
C[C@@H]1CN([C@H](C)CO)C(=O)c2cc(NS(=O)(=O)c3ccccc3)ccc2O[C@@H]1CN(C)Cc1ccc(C(F)(F)F)cc1	-0.4	-1.5	.
C[C@H](CO)N1C[C@H](C)[C@@H](CN(C)Cc2ccc(Oc3ccccc3)cc2)Oc2ccc(NC(=O)c3ccncc3)cc2C1=O	.	-1.6	.
CO[C@H]1CN(C)C(=O)c2ccc(NC(=O)c3ccccc3)cc2OC[C@H](C)N(CC2CC2)C[C@@H]1C	-0.2	0.6	.
Cc1c(NC(=O)c2cc(-c3ccccc3)nc3ccccc23)c(=O)n(-c2ccccc2)n1C	0.1	-5.1	18.4
Cc1nn(-c2ccccc2)c(C)c1C(=O)OCC(=O)Nc1ccc(C(N)=O)cc1	0.0	-1.9	.
CC(NC(=O)c1ccccc1N)c1ccccc1 (stereo not drawn)	43.0*	-1.1	13.1
COc1cccc(S(=O)(=O)Nc2ccc3c(c2)[C@@H]2C[C@@H](CC(=O)NCC(F)(F)F)O[C@@H](CO)[C@@H]2O3)c1	-0.3	0.8	.
O=C(Nc1ccc(Cl)cc1)C1CCCN(C2=NS(=O)(=O)c3ccccc32)C1 (stereo not drawn)	-0.1	3.8	-0.5
CNc1c(N)c(=O)oc2ccccc12	0.7	-3.7	9.7
Cc1ccccc1S(=O)(=O)N1CC[C@@H]2[C@H]1c1cc(-c3cccc(F)c3)ccc1N[C@@H]2CO	0.2	3.5	.
CCC(=O)N(C)C[C@H]1Oc2cc(C3=CCCCC3)ccc2S(=O)(=O)N([C@H](C)CO)C[C@@H]1C	.	0.5	.
O=C(c1ccccc1)N1C[C@H]2[C@@H](c3ccccc31)[C@H](CO)N2C(=O)c1ccccn1	-0.2	-0.9	.
CCC(=O)N(C)C[C@@H]1Oc2cc(C#Cc3ccccc3)ccc2S(=O)(=O)N([C@@H](C)CO)C[C@@H]1C	-0.2	2.4	.
Nc1c(C(=O)NCCc2ccccc2)nnn1Cc1ccc(Cl)cc1	.	.	-2.9
CCCNC(=O)N(C)C[C@H]1Oc2cc(-c3ccncc3)ccc2S(=O)(=O)N([C@@H](C)CO)C[C@H]1C	-0.1	-1.0	.
Cc1ccc(C(=O)Nc2cccc(C(F)(F)F)c2)cc1Nc1cnccn1	-0.4	10.3*	-3.3
CN(C)CCCNc1c2ccccc2nc2ccccc12	-0.2	18.2*	-1.7
CO[C@H]1CN(C)C(=O)c2cc(NS(=O)(=O)CC(F)(F)F)ccc2OC[C@H](C)N(C(=O)NC(C)C)C[C@H]1C	-0.1	-1.2	.
Cc1cc(C)c(C)c(S(=O)(=O)N2CCCCC2C(=O)O)c1C (stereo not drawn)	0.2	1.6	55.3*
CCCCSc1nc2c([nH]1)c(=S)n(C)c(=O)n2C	0.1	0.6	-5.0
Cc1ccccc1CSc1nc2[nH]ncc2c(=O)[nH]1	0.8	2.5	35.5
SMILES	FGF22 binding	CFTR F508del cor	Vif inh
CCOc1ccc2nc(NS(=O)(=O)Cc3ccccc3)sc2c1	.	.	106.1*
Cc1[nH]nc2c1C(c1ccco1)C(C#N)=C(N)O2 (stereo not drawn)	0.2	-1.7	45.1
Cc1ccc(S(=O)(=O)N2C[C@H]3C(=O)C[C@@H](c4ccccc4)N(S(=O)(=O)c4ccc(C)cc4)[C@H]3C[C@H]2c2cccc3ccccc23)cc1	-0.3	-0.5	8.9
O=C(C1CCOCC1)N1CC2(C1)[C@@H](c1ccccc1)[C@H](CO)N2Cc1ccc(Cl)cc1	.	-3.9	.
COc1cc(C(=S)N2CCOCC2)ccc1OC(=O)/C=C/c1ccco1	43.1*	-0.4	0.0
C[C@@H]1CCCCO[C@H](CN(C)Cc2ccc(C(=O)O)cc2)[C@H](C)CN([C@H](C)CO)C(=O)c2cc(NC(=O)Nc3ccccc3)ccc2O1	0.3	-0.8	.
CCCC(=O)N1CC2(CCN(CC3CCCC3)CC2)c2c([nH]c3cc(OC)ccc23)[C@@H]1CO	.	1.0	.
CCCC(=O)Nc1ccc2c(c1)C(=O)N(C)C[C@H](OC)[C@@H](C)CN(Cc1ccccn1)[C@@H](C)CO2	0.2	3.8	.
Cc1oc(-c2cccc(C(F)(F)F)c2)nc1CN1CCN(c2ccccn2)CC1	43.3*	.	3.6
CCS(=O)(=O)Nc1ccc2c(c1)C(=O)N(C)C[C@H](OC)[C@@H](C)CN(Cc1nccs1)[C@@H](C)CO2	0.1	-2.2	.
O=C(Cc1ccccc1)Nc1ccc2c(c1)C(=O)N(CC1CCCO1)C2=O (stereo not drawn)	0.0	4.8	50.1*
C[C@H]1CN([C@@H](C)CO)C(=O)c2cc(NC(=O)CCCN(C)C)ccc2O[C@@H]1CN(C)C(=O)NC1CCCCC1	.	1.4	.
COCC(=O)N(C)C[C@@H]1Oc2cc(C#Cc3ccccc3)ccc2S(=O)(=O)N([C@@H](C)CO)C[C@@H]1C	-1.0	3.6	.
C/C(=N\Nc1ccc(Cl)cc1)c1c(O)cc(C)oc1=O	43.0*	.	2.6
Cc1nnc2ccc(-c3ccc(NS(C)(=O)=O)cc3)nn12	0.2	2.7	-3.2
C[C@@H]1CN([C@@H](C)CO)C(=O)Cc2cc(NC(=O)Cc3ccccc3)ccc2O[C@H]1CN(C)S(=O)(=O)c1ccc(F)cc1	-0.3	1.5	.
Cc1ccc(S(=O)(=O)N2CCCCC2)cc1NC(=O)CSc1ncccn1	0.3	-1.3	54.1*
CCOCCCNCc1cn(-c2ccc(F)cc2F)nc1-c1ccccc1C	43.1*	3.0	-4.6
CCOc1ccccc1C1C2=C(COC2=O)Nc2cc3c(cc21)OCO3 (stereo not drawn)	41.3	5.1	80.7*
CCCCSc1nnc(CCC)n1N	.	.	-17.7
COc1ccc(CC(=O)NCC2CCCN(Cc3cccc(C(F)(F)F)c3)C2)cc1 (stereo not drawn)	0.1	0.5	10.5
CCCCN(C)C1=CC2=CC(=C(C#N)C#N)CCC2CC1 (stereo not drawn)	-0.5	33.8*	-2.4
O=C(CCN1CCCCC1)N[C@H]1CC[C@@H](CCNC(=O)c2cc(Cl)cc(Cl)c2)O[C@@H]1CO	-0.4	0.5	.
COc1cc(/C=C/C(=O)c2ccc3c(c2)OCO3)cc(Cl)c1O	-0.4	9.7*	6.2
O=C(O)C1CCC(CNCc2ccccc2Cl)CC1 (stereo not drawn)	0.0	.	-6.7
SMILES	FGF22 binding	CFTR F508del cor	Vif inh
CCOc1ccc(-c2nnc3n2N=C(c2ccc(OC)cc2)CS3)cc1	.	.	50.4*
CCS(=O)(=O)N1CC(=O)N2[C@H](C1)[C@@H](c1ccc(C#CCC(C)C)cc1)[C@@H]2CO	0.1	10.0*	.
CCCNC(=O)N1CC(=O)N2[C@H](C1)[C@H](c1ccc(-c3ccc(C)cc3)cc1)[C@@H]2CO	.	1.8	.
O=C(NCC[C@H]1CC[C@@H](NS(=O)(=O)c2ccccc2)[C@H](CO)O1)c1ccc2c(c1)OCO2	-0.2	-1.2	.
O=C(NCc1ccco1)c1ccc(S(=O)(=O)N2CCCCC2)cc1	43.6*	-1.1	-3.4
Cc1ccc(C(=O)OCc2c(C)noc2C)cc1NC(=O)c1ccco1	43.7*	-1.5	-3.3
C[C@@H]1CCCCO[C@@H](CN(C)S(C)(=O)=O)[C@@H](C)CN([C@H](C)CO)C(=O)c2cc(NS(C)(=O)=O)ccc2O1	-0.2	-1.1	.
